# Screening data as filed in PubChem.
# Compounds with a hit are over-represented: about 22% of the library has one in this group of screens.
# Pf growth 48h – Primary qHTS for delayed death inhibitors of the malarial parasite plastid, 48 hour incubation; 5.9% of 310,000 active; Potency, µM (series often up to 28.7 µM), usual class: inhibitors; P. falciparum luciferase growth in erythrocytes, 48 h
#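 Firefly luciferase activity from engineered P. falciparum reports growth; inhibitors lower the luminescent signal. Cultures contained 2% hematocrit erythrocytes at 0.1% final parasitemia.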
# LmPK inhibitor – qHTS Assay for Inhibitors of Leishmania Mexicana Pyruvate Kinase (LmPK); Q27686; purified LmPK, Kinase-Glo ATP luminescence, 1 h; Potency, µM (series often up to 57.5 µM), most hits filed as inhibitors; 0.37% of 290,000 active
# Target sequence (Q27686 whole entry, looked up): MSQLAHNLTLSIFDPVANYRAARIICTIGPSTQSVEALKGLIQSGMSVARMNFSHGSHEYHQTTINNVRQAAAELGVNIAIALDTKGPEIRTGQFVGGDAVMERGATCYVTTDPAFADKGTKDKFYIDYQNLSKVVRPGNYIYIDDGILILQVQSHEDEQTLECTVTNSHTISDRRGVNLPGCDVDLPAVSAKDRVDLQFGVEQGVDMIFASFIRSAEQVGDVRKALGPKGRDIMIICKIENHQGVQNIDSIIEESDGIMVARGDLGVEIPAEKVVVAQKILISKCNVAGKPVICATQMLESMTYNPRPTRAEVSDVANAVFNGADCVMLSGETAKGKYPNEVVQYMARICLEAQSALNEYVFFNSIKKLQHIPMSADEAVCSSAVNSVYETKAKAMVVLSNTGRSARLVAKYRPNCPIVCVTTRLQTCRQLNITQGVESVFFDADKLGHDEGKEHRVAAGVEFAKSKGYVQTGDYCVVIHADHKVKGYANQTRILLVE
#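 Purified LmPK (0.1 nM) with 0.5 mM PEP and 0.1 mM ADP in imidazole buffer pH 7.2 with MgCl2/KCl, 1 h at room temperature. ATP formed was read by luciferase luminescence and normalized to no-enzyme and uninhibited controls.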
# Cycloheximide cs – Cycloheximide Counterscreen for Small Molecule Inhibitors of Shiga Toxin; cell reporter, cycloheximide protein synthesis inhibition counterscreen; max response, %; 12% of 300,000 active; in the data active = max response mostly above about 13%, no sharp cut-off; inactive = mostly below about 14%; note: read at 38.3 µM for the half of the compounds with a filed dose
# Pf growth 96h – Primary qHTS for delayed death inhibitors of the malarial parasite plastid, 96 hour incubation; 6.9% of 320,000 active; Potency, µM (top dose mostly 28.7 µM), usual class: inhibitors; P. falciparum luciferase reporter growth, 96 h
#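 Delayed-death screen, second-generation endpoint: infected erythrocytes, 2% hematocrit, 0.05% parasitemia final; 96 hours at 37 C, 5% CO2; luciferase detection reagent; luminescence decrease equals reduced growth.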
# Shiga toxin inh – A qHTS for Small Molecule Inhibitors of Shiga Toxin; inhibition, % at 38.7 µM; AID 2315, 2010; Vero cells, Shiga toxin protein synthesis inhibition reporter; 9.2% of 290,000 active; in the data active = inhibition mostly above about 28%, no sharp cut-off; inactive = mostly below about 43%
# Hits are given with their value; 0 = inactive; ? = inconclusive; - = no result given; [ ] = remark or other dose. Unless noted, calls come from the whole dose curve; as a rule, active = well fitted inhibition curve with a large enough effect; inconclusive = small, poorly fitted or top-dose-only effect, or another doubt; inactive = no such curve, though single readings can be large or run the other way.
SMILES,Pf growth 48h,LmPK inhibitor,Cycloheximide cs,Pf growth 96h,Shiga toxin inh
Cc1ccc(OCCn2c(C)nc3ccccc32)cc1,?,0,0,0,-
COc1cc(/C=N/NC(=S)NC2CC3CC2C2C=CCC32)ccc1O (configuration not stated),8.28µM,0,33.6,?,0
COCCN(C(=O)Nc1ccccc1)C(C)c1cccnc1 (configuration not stated),-,0,0,5.2µM,0
CCOC(=O)C(C)n1nc(/C=C/c2ccccc2)ccc1=O (configuration not stated),?,0,0,?,0
O=C(O)C(=O)/C(=C\c1ccsc1)c1ccc2ccccc2n1,0,0,27,0,87
CC(C)c1csc(CN2CCC(CO)(Cc3cccc(F)c3)CC2)n1,?,0,0,?,0
OC(c1ccc(F)cc1)(C1CCCCC1)C(CN1CCOCC1)c1ccccc1 (configuration not stated),?,0,0,?,-
Cc1cc(-c2ccccc2C(=O)Nc2ccccc2O)on1,0,0,0,0,0
Cc1nc2ccccc2c2oc(C(=O)N3CCN(C(=O)c4ccco4)CC3)cc12,?,0,0,?,0
O=S(=O)(NCc1csc(-c2cccs2)n1)c1cccs1,0,0,17.5,0,53.0
CC(C)(C)CC(=O)Nc1ccc(Nc2ccccc2)cc1,0,0,23.1,0,46.6
CCn1c(SCC(=O)Nc2ccc(F)cc2)nnc1-c1cnccn1,0,0,0,?,0
O=C(O)c1cccc(NC(=S)NC(NC(=O)c2ccccc2[N+](=O)[O-])C(Cl)(Cl)Cl)c1 (configuration not stated),0,0,0,0,0
CN(CC(=O)Nc1cccc(F)c1)C(=O)CN1C(=O)C2CC=CCC2C1=O (configuration not stated),0,-,-,0,-
O=C(Nc1ccc(N2CCOCC2)cc1)c1ccc(COc2ccccc2)cc1,0,0,0,?,0
O=C(NCc1cccs1)c1cc2c(s1)-c1ccccc1OC2,0,0,20.0,0,0
O=C(O)Cc1sc(N/N=C\c2ccncc2)nc1-c1ccccc1,?,0,0,?,0
Fc1cccc(Cl)c1/C=C/c1cnc2ccccc2n1,-,0,48.5,0,75.5
Cc1ccc(S(=O)(=O)N2CCN(C(=O)CSc3nncs3)CC2)cc1,0,0,0,0,0
CC(C)[C@H](NC(=O)[C@@H](Cc1c[nH]c2ccccc12)NC(=O)[C@H](Cc1ccc(O)cc1)NC(=O)[C@@H](N)CC(=O)O)C(=O)N[C@H](Cc1c[nH]c2ccccc12)C(=O)N[C@H](Cc1c[nH]c2ccccc12)C(=O)N[C@@H](CCCCN)C(N)=O,-,-,0,-,0
Cc1ccccc1CSc1nn2c(=O)c(C)nnc2s1,5.22µM,0[11.5 µM],0,?,0
CCCCn1c(N)c(N(CC)C(=O)c2cnc(C)cn2)c(=O)[nH]c1=O,?,-,-,0,-
C=CCn1c(SCC(=O)N2CCc3ccccc3C2)nc2sc(C)c(C)c2c1=O,0,0,0,?,0
O=C(CC(c1ccccc1)c1ccccc1)Nc1ccc(O)cc1,0,0,0,0,0
Cc1ccc(NS(=O)(=O)c2ccc(C(=O)N3CCCCCCC3)cc2)cc1,?,0,41,2.1µM,99
SMILES,Pf growth 48h,LmPK inhibitor,Cycloheximide cs,Pf growth 96h,Shiga toxin inh
O=C(NC1CCCC1)c1ccc(Cl)c(S(=O)(=O)N2CCOCC2)c1,4.7µM,0,0,0,0
CCOc1ccc(CNC(=O)C2CCN(c3nn4c(=O)cc(C)nc4s3)CC2)cc1,0,0,0,?,0
O=C(NCCc1nc2ccccc2[nH]1)/C(=C/c1ccco1)NC(=O)c1ccc(Br)o1,0,0,0,0,0
Cc1ccccc1Nc1nnc(SCc2cc(=O)n3ccsc3n2)s1,13µM,0,0,17µM,0
O=C(Nc1cc(Cl)ccc1N1CCCC1)C1=COCCO1,?,-,-,0,-
Cc1c(N=C/C=C2\N(C)c3ccccc3C2(C)C)c(=O)n(-c2ccccc2)n1C,0,0,0,4.15µM,0
Cc1ccc(N(Cc2ccccc2)C(=O)c2cc(S(=O)(=O)N3CCOCC3)ccc2F)cc1,11.7µM,-,-,?,-
COc1ccc(CSc2cccc3cccnc23)cc1[N+](=O)[O-],0,0,0,6.6µM,0
CC(=O)Oc1ccc(-c2csc(Nc3cccc(C)n3)n2)cc1,0,0,45,?,91
S=C1NC2CCCCC2N1 (configuration not stated),0,0,0,0,0
Cc1ccc(CSCCNS(=O)(=O)c2ccccc2)cc1,0,0,0,1.5µM,0
CCn1cc(C(=O)O)c(=O)c2cnc(N3CCN(C(=O)Nc4cccc5ccccc45)CC3)nc21,0,0,0,?,0
Cc1ccc(-n2nnnc2Sc2nc([N+](=O)[O-])nn2C)cc1,4.15µM,0,0,0,0
COc1ccc(CNC(=O)C(C)N2CCN(c3ccc(C(C)=O)cc3)CC2)cc1 (configuration not stated),0,0,17,0,0
Cc1ccc(C(=O)N/N=C\C=C\c2ccccc2[N+](=O)[O-])cn1,0,0,0,0,0
CCCCCNC(=O)c1c[nH]c2ccc(S(=O)(=O)N3CCC4(CC3)OCCO4)cc2c1=O,13.1µM,0,0,0,0
CCN(CC)CCNC(=S)Nc1ccc2nc(N3CCN(C)CC3)cc(C)c2c1,10µM,0,0,0,0
Cc1nc(N2CCCCC2)sc1C(=O)c1cccc([N+](=O)[O-])c1,?,0,36.6,0,84.3
Clc1ccc(CO/N=C(\Cn2ccnc2)c2ccc(Cl)cc2Cl)c(Cl)c1,4.26µM,-,-,1.9µM,-
CCOC(=O)c1c(C)c(C(=O)NCc2ccco2)c(C)n1CC,0,0,0,0,0
Cc1ccc(-n2nc3c(N4CCC(C(=O)NCCc5ccccc5C)CC4)nnc(C)c3c2C)cc1,?,0,0,0,0
CCCCn1c(NCc2ccc(N(C)C)cc2)nc2ccccc21,?,0,0,0,0
Cc1ccc(S[C@@H](CCN2CC[C@H](NC(=O)OCc3ccccc3)CCC2=O)c2ccccc2)cc1,0,0,0,?,0
CCOC(=O)c1cc(-c2ccc(F)cc2)n(CC(=O)NCc2cccnc2)c1C,?,0,0,2.62µM,0
Cc1nc(Nc2cccc(O)c2)c2c3c(sc2n1)CCC3,?,0,0,?,0
SMILES,Pf growth 48h,LmPK inhibitor,Cycloheximide cs,Pf growth 96h,Shiga toxin inh
O=C(Nc1ccc(N2CCN(C(=O)c3ccco3)CC2)cc1)c1ccccc1,?,0,12,0,0
Cc1cccc(N2CC(C(=O)Nc3nnc(SCc4cccnc4)s3)CC2=O)c1 (configuration not stated),?,0,0,?,0
O[C@@H]1CO[C@H]2C1OC[C@@H]2O (some centres not stated),-,-,0,-,0
COc1ccc(/C=C/c2cc(OC)cc(=O)o2)cc1,-,-,48.9,-,86.0
CCCCN1C(=O)C(=O)N(CC(=O)Nc2cc(OCC)c(N3CCOCC3)cc2OCC)C1=O,0,0,0,0,0
CC(C)c1ccc(/C=C/C(=O)Nc2nncs2)cc1,0,0,49,0,33
Fc1ccc(NC(=S)N2CCc3ccccc32)cc1,0,0,15,?,41
CCOCCCNC(=S)N1CCN(c2nc(-c3ccccc3)cs2)CC1,0,0,0,0,0
CC(=O)Nc1ccc(NC(=O)CC(c2ccccc2)c2ccccc2)cc1,11.7µM,0,0,0,0
O=C(O)c1cc2c(s1)-c1ccccc1OC2,0,0,0,0,0
CCCCN1CC(=O)N2[C@H]3c4ccccc4OC[C@@H]3[C@H](c3ccccc3)[C@]2(C)C1=O,?,-,-,5.86µM,-
